From PubChem BioAssay come the findings set out here.

Calls of active or inactive are those of the source.

A short description of experiment [1]: optical density shifts of acrAB sulA E. coli – strain DRC41, OD650, 48 h, E. coli filamentation inducer project, primary screen (AID 1152).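 Further: E. coli MC1000 strain DRC41 lacking acrAB efflux pump and sulA.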 The conditions noted are these: higher = more signal, called active from +8 up or from −8 down.
The nature of experiment [2]: probe aLefty1 binding on compound microarray – biochemical, small-molecule microarray, 635/667 nm fluorescence, primary screen (AID 1153).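 Further: score merges spot fluorescence with signal-to-noise ratio from the scanned slide images.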 The settings on record: higher = more signal.
Experiment [3] in a line: plasmodial surface anion channel blockers, osmotic lysis – cell-based, P. falciparum Indochina, OD700, 1 h, primary screen (AID 1154). The conditions noted are these: P. falciparum Indochina infected RBC osmotic lysis, higher = more signal, called active from +8 up or from −8 down.
Experiment [4] can be described thus: plasmodial surface anion channel blockers, osmotic lysis – cell-based, P. falciparum Indochina, OD700, 2 h, primary screen (AID 1155).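 Further: lysis reports solute entry through the parasite surface anion channel PSAC.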 The settings on record: P. falciparum Indochina infected erythrocytes, higher = more signal, called active from +8 up or from −8 down.
Experiment [5] is described as follows: changes in parasitized red cell lysis, either direction – P. falciparum Indochina, OD700, 3 h, PSAC antagonist project, primary screen (AID 1156). The settings on record: P. falciparum-infected erythrocytes, osmotic lysis, higher = more signal, called active from +8 up or from −8 down.
Experiment [6] in a line: plasmodial surface anion channel blockers, osmotic lysis – cell-based, P. falciparum Indochina, OD700, 18 h, primary screen (AID 1157). The settings on record: P. falciparum Indochina infected erythrocytes, osmotic lysis OD700, 18 h; higher = more signal, called active from +8 up or from −8 down.
A short description of experiment [7]: S6 kinase pathway phospho-S6 level changes – cell-based, A549, cytoblot, luminescence, serum-stimulated, primary screen (AID 1158).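 Further: serum-stimulated A549 lung adenocarcinoma cells; signal is phosphorylated S6 detected by cytoblot immunostaining with HRP secondary.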 The conditions noted are these: 5 h, higher = more signal.
Experiment [8] deals with NADPH oxidase 2 (Homo sapiens) (UniProt P04839). The experiment is described as follows: compounds shifting NOX2 Amplex Red fluorescence – cell-based, HEK293-NOX2, PMA-stimulated, NOX inhibitor project, primary screen (AID 1159). Further: test concentration not given here. The conditions noted are these: 45 min, higher = more signal, called active from +8 up or from −8 down.
Sequence of NADPH oxidase 2 (Homo sapiens) (P04839 whole entry, looked up): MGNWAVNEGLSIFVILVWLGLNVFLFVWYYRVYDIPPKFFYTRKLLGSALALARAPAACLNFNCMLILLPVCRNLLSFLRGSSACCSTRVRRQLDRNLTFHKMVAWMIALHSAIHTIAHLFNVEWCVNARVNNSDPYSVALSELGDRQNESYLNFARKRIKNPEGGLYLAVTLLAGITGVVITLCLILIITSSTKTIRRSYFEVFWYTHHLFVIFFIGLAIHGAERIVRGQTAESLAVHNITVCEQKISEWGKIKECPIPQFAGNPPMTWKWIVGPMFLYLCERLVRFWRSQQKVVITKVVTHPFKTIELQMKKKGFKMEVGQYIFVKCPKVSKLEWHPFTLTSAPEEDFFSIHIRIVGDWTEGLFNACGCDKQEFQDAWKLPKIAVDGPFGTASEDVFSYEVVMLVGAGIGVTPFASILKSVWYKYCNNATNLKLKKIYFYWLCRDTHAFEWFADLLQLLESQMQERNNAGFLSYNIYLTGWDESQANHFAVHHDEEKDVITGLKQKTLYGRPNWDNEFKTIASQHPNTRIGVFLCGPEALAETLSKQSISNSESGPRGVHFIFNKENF
For experiment [9], the target named is NADPH oxidase 4 (Homo sapiens) (UniProt Q9NPH5). The experiment is described as follows: compounds shifting NOX4 Amplex Red fluorescence – cell-based, HEK293-NOX4, tetracycline-induced, NOX inhibitor project, primary screen (AID 1160). The conditions noted are these: HEK293-NOX4, Amplex Red H2O2 fluorescence, 45 min; higher = more signal, called active from +8 up or from −8 down.
Sequence of NADPH oxidase 4 (Homo sapiens) (Q9NPH5 whole entry, looked up): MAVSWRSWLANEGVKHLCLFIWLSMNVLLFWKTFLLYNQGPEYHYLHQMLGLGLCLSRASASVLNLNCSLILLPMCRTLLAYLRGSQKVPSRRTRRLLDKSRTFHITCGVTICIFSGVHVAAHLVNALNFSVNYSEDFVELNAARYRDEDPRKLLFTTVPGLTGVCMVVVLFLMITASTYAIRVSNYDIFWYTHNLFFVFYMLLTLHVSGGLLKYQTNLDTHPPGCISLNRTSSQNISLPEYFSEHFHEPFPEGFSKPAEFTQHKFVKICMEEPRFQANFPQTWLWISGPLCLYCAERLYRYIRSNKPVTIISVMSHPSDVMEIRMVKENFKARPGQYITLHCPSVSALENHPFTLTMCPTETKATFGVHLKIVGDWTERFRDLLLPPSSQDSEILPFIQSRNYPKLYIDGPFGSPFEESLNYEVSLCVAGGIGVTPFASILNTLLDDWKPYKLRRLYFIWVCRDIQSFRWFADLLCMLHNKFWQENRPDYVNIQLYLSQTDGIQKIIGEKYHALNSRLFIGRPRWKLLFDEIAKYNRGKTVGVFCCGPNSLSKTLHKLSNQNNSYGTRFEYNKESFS

For experiment [10], the target named is NADPH oxidase 5 (Homo sapiens) (UniProt Q96PH1). The experiment is described as follows: compounds shifting NOX5 Amplex Red fluorescence – cell-based, HEK293-NOX5, NOX inhibitor project, primary screen (AID 1161). The conditions noted are these: HEK293-NOX5, ionomycin, 45 min, higher = more signal.
Sequence of NADPH oxidase 5 (Homo sapiens) (Q96PH1 whole entry, looked up): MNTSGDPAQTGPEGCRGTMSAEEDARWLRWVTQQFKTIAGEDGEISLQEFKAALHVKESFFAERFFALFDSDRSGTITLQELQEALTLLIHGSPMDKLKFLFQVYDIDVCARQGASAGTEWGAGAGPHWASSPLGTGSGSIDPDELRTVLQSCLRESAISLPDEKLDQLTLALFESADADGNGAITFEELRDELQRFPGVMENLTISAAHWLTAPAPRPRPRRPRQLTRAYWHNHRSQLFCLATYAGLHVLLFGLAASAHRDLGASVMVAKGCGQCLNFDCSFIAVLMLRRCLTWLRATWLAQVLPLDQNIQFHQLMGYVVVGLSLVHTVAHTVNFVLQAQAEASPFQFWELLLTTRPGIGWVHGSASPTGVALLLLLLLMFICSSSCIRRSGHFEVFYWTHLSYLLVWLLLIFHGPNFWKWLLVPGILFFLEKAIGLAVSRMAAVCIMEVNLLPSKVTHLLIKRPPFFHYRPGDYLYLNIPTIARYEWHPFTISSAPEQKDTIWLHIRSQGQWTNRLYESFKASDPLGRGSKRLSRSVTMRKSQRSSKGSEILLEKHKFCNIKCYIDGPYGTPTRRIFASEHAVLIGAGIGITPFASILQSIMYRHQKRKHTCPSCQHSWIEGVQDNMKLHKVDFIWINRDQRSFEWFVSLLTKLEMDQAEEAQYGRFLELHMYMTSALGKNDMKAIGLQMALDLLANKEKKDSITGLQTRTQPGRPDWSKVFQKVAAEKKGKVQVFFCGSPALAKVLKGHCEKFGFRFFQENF

In the case of `O=C/C=C/c1ccc(Cl)cc1`, the z-score in [1] is 0.73 (inactive); in experiment [3] it was -0.406 (inactive); in [4], -2.04 (inactive); in experiment [5] it was -0.316 (inactive); in experiment [6], -2.54 (inactive); in experiment [7], 0.617. Besides, the z-score in experiment [8] was -0.506 (inactive); in experiment [9], -0.869 (inactive); in [10], 1.44. In addition, in [2], the composite z-score was -0.0885.

With `CC(C)c1ccc(NN2C(C(O)c3ccc(N(C)C)cc3)C=CC3C(=O)N(c4ccccc4)C(=O)C32)cc1` (stereo not given), the z-score in experiment [1] was -0.448 (inactive); in experiment [3] it was 1.72 (inactive); in experiment [4] it was 1.05 (inactive); in experiment [5], 0.655 (inactive); in experiment [6], 1.32 (inactive); in [7] it was -0.183. For the same compound, the z-score in [8] is -1.14 (inactive); in [9], -0.983 (inactive); in experiment [10], -2.39. Besides, the composite z-score in experiment [2] was 0.544.

For `CC(C)N1C(=O)[C@@]2(c3ccc([N+](=O)[O-])cc3)CC(=O)N(CC34CC5CC(CC(C5)C3)C4)[C@@H]2c2ccc(CO)cc21`, the z-score was 0.0258 (inactive) in [1]; 0.297 (inactive) in experiment [3]; 0.328 (inactive) in [4]; 0.0625 (inactive) in [5]; 0.131 (inactive) in experiment [6]; -0.561 in experiment [7]. Moreover, the z-score in [8] was 0.306 (inactive); in experiment [9] it was -0.0646 (inactive); in experiment [10], 0.607. In experiment [2], this compound returned a composite z-score of 1.04.

For `CC(C)C[C@@H]1NC(=O)[C@H]2C[C@@H](C(=O)NCCCCCCNC(=O)CS)[C@@H](c3cccc(OCCO)c3)N2C1=O`, the z-score in experiment [1] is 1.03 (inactive); in experiment [3], 3.77 (inactive); in experiment [4], 0.194 (inactive); in experiment [5], 2.83 (inactive); in experiment [6], -0.042 (inactive); in experiment [7] it was -0.0016. The z-score in experiment [8] is 1.14 (inactive); in experiment [9], 0.665 (inactive); in experiment [10], -0.112. In [2], the composite z-score is -0.0523.

`[N-]=[N+]=Nc1ccccc1[C@@H]1OC(c2ccc(OCCCO)cc2)=N[C@]1(CCS(=O)(=O)c1ccccc1)C(=O)N1CCOCC1`: the z-score in experiment [1] is 0.325 (inactive); in experiment [3], 30.4 (active); in [4], 25.4 (active); in experiment [5], 0.736 (inactive); in experiment [6], 6.38 (inactive); in experiment [7], -0.444. The z-score is -1.54 (inactive) in experiment [8], 1.47 (inactive) in experiment [9] and 1.47 in experiment [10]. In experiment [2], the composite z-score came to 0.701.

For the compound `CCOC(=O)C1=C[C@@H](C(C)C)N(S(=O)(=O)c2ccc(C)cc2)[C@H]1c1ccc(C(C)C)cc1`, the z-score is -0.39 (inactive) in experiment [1]; 0.431 (inactive) in [3]; 0.749 (inactive) in experiment [4]; 0.4 (inactive) in experiment [5]; 0.367 (inactive) in experiment [6]; -0.234 in experiment [7]. Besides, the results for the z-score in experiment [8], in [9] and in experiment [10] were -0.5 (inactive), -0.195 (inactive) and -0.151, respectively. Also, in [2], the composite z-score was 0.262.

Take `O=C1C2C=CC(C(O)c3ccc(B(O)O)cc3)N(Nc3ccccc3)C2C(=O)N1c1ccccc1` (stereo not given): the z-score was -1.52 (inactive) in experiment [1]; 1.07 (inactive) in [3]; -0.447 (inactive) in [4]; 0.977 (inactive) in experiment [5]; -0.447 (inactive) in experiment [6]; 0.64 in experiment [7]. For the same compound, the z-score in [8] is -3.57 (inactive); in [9], -5.02 (inactive); in experiment [10] it was -7.63. The compound also showed a composite z-score in [2] of 0.0315.

Consider `Cc1ccccc1C(O)C1C=CC2C(=O)N(C)C(=O)C2N1Nc1ccccc1` (stereo not given), for which the z-score in experiment [1] was -1.71 (inactive); in experiment [3], 1.15 (inactive); in [4], 0.737 (inactive); in experiment [5] it was -0.0787 (inactive); in [6], 1.1 (inactive); in experiment [7], -0.711. Besides, the z-score in experiment [8] is -1.39 (inactive); in experiment [9], -4.19 (inactive); in experiment [10], -2.72. This compound also showed a composite z-score in experiment [2] of 0.274.

As for `CCOC(=O)C[C@H]1[C@H](OC(=O)c2ccc(-c3ccccc3)cc2)[C@@H](NC(=O)c2ccc3ccccc3c2)c2cc(OCCCO)ccc2N1C(=O)Cc1ccc(OC)cc1`, the z-score in [1] was 0.107 (inactive); in [3], 2.49 (inactive); in [4], 0.927 (inactive); in [5] it was 1.21 (inactive); in experiment [6], 0.263 (inactive); in experiment [7], 0.452. The z-score in experiment [8] is -1.1 (inactive); in experiment [9] it was -0.0144 (inactive); in [10], -1.47. In addition, the composite z-score in [2] was -0.304.

`COC(=O)[C@@]1(Cc2ccccc2)N=C(c2ccc(OCCCO)cc2)O[C@H]1c1ccccc1N=[N+]=[N-]`: the z-score in experiment [1] was 0.388 (inactive); in [3] it was 29.2 (active); in experiment [4] it was 24.1 (active); in experiment [5], 1.79 (inactive); in experiment [6] it was 5.76 (inactive); in experiment [7], 0.661. The z-score in experiment [8] was -2.01 (inactive); in experiment [9], 0.373 (inactive); in [10], -1.06. This compound gave a composite z-score in experiment [2] of 0.129.

Turning to `CC(=O)C1=CCC(c2ccccc2)N(S(=O)(=O)c2ccc(C)cc2)C1` (stereo not given), the z-score in experiment [1] is -1.12 (inactive); in experiment [3] it was 2.75 (inactive); in experiment [4], 1.5 (inactive); in experiment [5], 1.4 (inactive); in [6] it was 1.07 (inactive); in [7], -0.26. Besides, the z-score in experiment [8] is -0.179 (inactive); in experiment [9], -1.4 (inactive); in [10], 0.0221. Also, in experiment [2], the composite z-score amounted to 0.157.

Regarding `CN1C=C(C(=O)OCCS(C)(=O)=O)C(C(=O)OCCS(C)(=O)=O)=CC(CCCO)=CC1C1CC1` (stereo not given), the z-score in experiment [1] was 1.07 (inactive); in experiment [3], 1.43 (inactive); in [4], 0.63 (inactive); in experiment [5] it was 0.483 (inactive); in experiment [6], 0.16 (inactive); in [7], 0.471. The z-score in [8] is -2.51 (inactive); in experiment [9], -1.07 (inactive); in experiment [10], -1.38. This compound had a composite z-score in experiment [2] of 0.026.

`C=CCC(OC(C)=O)[C@@H]1[C@@H](N(Cc2cccc3ccccc23)C(=O)c2cccc3ccccc23)c2cc(OCCCO)ccc2N1C(=O)c1ccc2ccccc2n1` (stereo not given in full): the z-score in experiment [1] is -0.773 (inactive); in experiment [3] it was 1.1 (inactive); in experiment [4], 0.613 (inactive); in [5] it was -0.249 (inactive); in experiment [6], 0.532 (inactive); in experiment [7], 0.443. Also, the z-score in [8] was -0.62 (inactive); in experiment [9] it was -0.419 (inactive); in experiment [10], -2.42. This compound came in with a composite z-score in experiment [2] of 0.0622.
